# Laboratory results from PubChem BioAssay (NCATS).
# Results filed as inconclusive are left out. Entries that show only a call come without a potency. A number with no mark means an inactive call. Activity calls are given as the source filed them. Calls follow the shape of the dose curve; as a rule, active = well fitted curve in the direction sought with a large enough effect; inconclusive = small, poorly fitted or top-dose-only effect, or another doubt; inactive = no such curve, though single readings can be large; an effect the other way counts as inactive or inconclusive.
# What was measured:
# [1] = qHTS to identify inhibitors of the type 1 interferon - major histocompatibility complex class I in skeletal muscle: primary screen against the NCATS Mechanism Interrogation Plate v5.0 (MIPE) Libary (AID 1347411); conditions: iHSKM cells + IFN-b, HiBiT-tagged MHC-I luminescence, 24 h; series mostly up to 45.8 µM; also: nearly all actives have a fitted effect of over 65% in size; also: potency is read from the fitted curve at half-maximal effect
# In short: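 Luminescence from CRISPR HiBit-tagged endogenous HLA-B in human myoblasts reported MHC class I level after 24 h of IFN-beta (4 ng/ml) plus compound. Compounds ran as 11-point 1:3 series, top 46 uM final.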
# [2] = qHTS for activators of Nrf2/ARE signaling pathway screened against the NCATS CANVASS Library (AID 1347391); conditions: ARE-bla HepG2, beta-lactamase reporter, 16 h; series mostly up to 46.1 µM; also: nearly all actives have a fitted effect of over 60% in size
# In short: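 Eleven-point qHTS, 16 h treatment of HepG2 cells carrying an ARE-driven beta-lactamase reporter; CCF4 ratio read (405 nm excitation, 460 and 530 nm emission), with CellTiter-Glo ATP luminescence for viability.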
# [3] = qHTS for activators of dead-cell proteases activity screened against the NCATS CANVASS Library (AID 1347392); conditions: HepG2 cytotoxicity, dead-cell protease luminescence, 5 h; series mostly up to 46.1 µM;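 also: luminescence from protease leaking out of membrane-damaged cells cleaving impermeant substrate; rising signal means more cytotoxicity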
# In short: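 Cytotoxicity in HepG2 cells was assessed by released protease cleaving AAF-aminoluciferin, with luminescence as signal. Exposure lasted 5 h at 37C across an 11-point series.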
# [4] = qHTS for inhibitors of ER calcium dysfunction: SERCaMP assay screened against the NCATS CANVASS Library (AID 1347393); conditions: SH-SY5Y GLuc-SERCaMP (Gaussia luciferase released on ER calcium loss) secretion, thapsigargin, luminescence; series mostly up to 76.6 µM;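 also: lower secreted reporter signal means inhibitor of ER calcium depletion; nearly all actives have a fitted effect of over 40% in size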
# In short: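 qHTS in SH-SY5Y reporter cells: 16 h compound pretreatment, 4 h thapsigargin, then secreted Gaussia luciferase measured by luminescence.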
# [5] = Vero-766 cells viability qHTS against the NCATS CANVASS Library: Counterscreen for Zika virus inhibition assay (AID 1347394); conditions: Vero 766 viability, CellTiter-Glo luminescence, 72 h; series mostly up to 46.1 µM; also: nearly all actives have a fitted effect of over 60% in size; also: potency is read from the fitted curve at half-maximal effect
# In short: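 This cytotoxicity counterscreen uses African green monkey Vero 766 cells in the absence of Zika virus. Compounds are incubated with cells for 72 h, and ATP-based luminescence reports viability.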
# [6] = Viability qHTS for inhibitors of the SERCaMP assay screened against the NCATS CANVASS Library (AID 1347400); conditions: SH-SY5Y SERCaMP cells viability, CellTiter-Glo, 48 h; series mostly up to 92.2 µM; also: nearly all actives have a fitted effect of over 70% in size
# In short: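 CellTiter-Glo luminescence measured cytotoxicity after 48 h at 37C of compound treatment (11-point series). Cells were SH-SY5Y-GLuc SERCaMP MJH297 derivatives, seeded at 1000 per well 4 h beforehand.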
# [7] = Redox Reaction Profiling qHTS: Assay Interference Panel against the NCATS CANVASS Library (AID 1347401); conditions: resazurin-DTT redox cycling, fluorescence, 15 min; series mostly up to 57.1 µM
# In short: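 Quantitative HTS over an 11-point series was run in HEPES pH 7.3 with 50 mM NaCl, 200 uM DTT and 5 uM resazurin. Initial and 15-min resorufin fluorescence readings were taken.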
# [8] = qHTS to identify inhibitors of the type 1 interferon - major histocompatibility complex class I in skeletal muscle: primary screen against the NCATS Pharmaceutical Collection (AID 1347407); conditions: human skeletal muscle cells, IFN-b-induced MHC-I HiBiT luminescence, 24 h; series mostly up to 45.9 µM;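 also: luminescence of HiBiT knocked into endogenous HLA-B as interferon-induced MHC class I level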
# In short: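 Cells were seeded with 4 ng/ml IFN-beta, incubated 1 h, then dosed with compounds over eight 1:5 steps up to 46 uM final. After 24 h at 37 C, HiBiT lytic reagent was added and luminescence read after 10 min lysis in the dark.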
# [9] = target: Protein phosphatase 1D (Homo sapiens) (UniProt O15297); assay: RapidFire Mass Spectrometry qHTS Assay for Modulators of WT P53-Induced Phosphatase 1 (WIP1) (AID 1347424); conditions: WIP1 dephosphorylation of phosphopeptide, RapidFire MS; series mostly up to 63 µM;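 also: amount of dephosphorylated VEPPL-S-QETFS peptide product formed by WIP1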; also: potency is read from the fitted curve at half-maximal effect
# In short: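 Mass-spectrometric measurement of dephosphorylated peptide after a 5 min room-temperature reaction of 10 nM WIP1 with 2 uM phosphopeptide, following 1 h compound preincubation in 30 mM MgCl2 buffer.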
# [10] = qHTS for inhibitors of Wild type Zika virus screened against the NCATS CANVASS Library (AID 1347396); conditions: Vero cells, Zika virus CPE, CellTiter-Glo, 72 h; series mostly up to 45.9 µM;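 also: ATP luminescence of surviving cells so rescue from viral cell killing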
# In short: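 Vero 766 (African green monkey) cells, 1000 per well, attached overnight, then compounds were added in an 11-point series before wild-type Zika virus infection. After 72 h at 37C, cell viability was read as CellTiter Glo luminescence.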
# Protein phosphatase 1D (Homo sapiens), sequence (O15297 whole entry, looked up): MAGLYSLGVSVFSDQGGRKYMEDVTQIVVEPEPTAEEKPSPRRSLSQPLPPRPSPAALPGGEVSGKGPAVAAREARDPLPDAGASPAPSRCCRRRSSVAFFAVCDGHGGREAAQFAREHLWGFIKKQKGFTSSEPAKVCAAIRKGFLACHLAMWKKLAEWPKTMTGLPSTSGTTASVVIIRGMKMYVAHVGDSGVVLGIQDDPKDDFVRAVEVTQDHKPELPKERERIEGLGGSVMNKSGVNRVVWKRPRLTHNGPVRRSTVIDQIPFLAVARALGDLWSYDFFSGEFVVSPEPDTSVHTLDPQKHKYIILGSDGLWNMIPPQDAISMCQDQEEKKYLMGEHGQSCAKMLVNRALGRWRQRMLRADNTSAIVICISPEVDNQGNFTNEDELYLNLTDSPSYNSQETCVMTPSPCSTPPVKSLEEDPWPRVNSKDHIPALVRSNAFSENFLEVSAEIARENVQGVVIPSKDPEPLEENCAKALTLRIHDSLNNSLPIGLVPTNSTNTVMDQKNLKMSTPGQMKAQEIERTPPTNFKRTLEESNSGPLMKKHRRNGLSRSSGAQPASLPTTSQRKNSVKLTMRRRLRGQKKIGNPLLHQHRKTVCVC
compound,measurement,setting,value
COc1ccc(S(=O)(=O)Nc2cccnc2Nc2ccc(O)cc2)cc1,Potency,[1],inactive
Nc1ccn(C[C@@H](CO)OCP(=O)(O)O)c(=O)n1,"activity change, negative = inhibition",[1],-9.6% [at 8.44 µM]
C=CC(=O)Nc1ccc2ncnc(Nc3ccc(OCc4cccc(F)c4)c(Cl)c3)c2c1,Potency,[1],10.4 µM (active)
Cc1cc(Nc2ncc3c(n2)N(C)C(=O)N(c2cc(NC(=O)c4cccc(C(F)(F)F)c4)ccc2C)C3)n(C)n1,Potency,[1],0.234 µM (active)
C=C(C)[C@@H]1CC[C@]2(C(=O)O)CC[C@]3(C)[C@H](CC[C@@H]4[C@@]5(C)CC[C@H](O)C(C)(C)[C@@H]5CC[C@]43C)[C@@H]12,outcome,[2],inactive
same,outcome,[3],inactive
same,outcome,[4],inactive
same,Potency,[5],33.1 µM (active)
same,outcome,[6],inactive
same,outcome,[7],inactive
same,Potency,[1],inactive
Cc1ccccc1C(=O)Nc1ccc(C(=O)N2CCCC(O)c3cc(Cl)ccc32)c(C)c1 (stereo not drawn),outcome,[8],inactive
same,Potency,[1],inactive
same,Potency,[9],inactive
Cc1cnc(Nc2ccc(CN3CCOCC3)cc2)nc1Nc1cccc(S(=O)(=O)NC(C)(C)C)c1,Potency,[1],2.94 µM (active)
Cn1cc(CNCC2CCN(c3ncc(C(=O)NO)cn3)CC2)c2ccccc21,Potency,[1],0.117 µM (active)
CC(C)NC[C@@H](C(=O)N1CCN(c2ncnc3c2[C@H](C)C[C@H]3O)CC1)c1ccc(Cl)cc1,Potency,[1],inactive
O=c1c(O)c(-c2ccc(O)c(O)c2)oc2cc(O)ccc12,outcome,[3],inactive
same,Potency,[5],inactive
same,outcome,[10],inactive
O=C1NCCc2[nH]c(-c3ccncc3)cc21,Potency,[1],2.08 µM (active)
N[C@H]1CN(c2c(F)cc3c(=O)c(C(=O)O)cn(C4C[C@@H]4F)c3c2Cl)CC12CC2 (stereo partly drawn),outcome,[8],inactive
same,Potency,[9],inactive
c1ccc(CNc2nc(NCc3ccccc3)c3ccccc3n2)cc1,Potency,[1],26.2 µM (active)
O=C(c1ccc(F)cc1)N1CCC[C@H](c2nc(-c3ccc(F)cc3)no2)C1,Potency,[1],inactive
c1cc(N[C@@H]2CCNC2)nc(-c2cnc3ccc(-c4cn[nH]c4)cn23)c1,Potency,[1],0.829 µM (active)
Nc1ccn(C2CO[C@H](CO)O2)c(=O)n1 (stereo partly drawn),outcome,[8],inactive
same,Potency,[1],inactive
same,Potency,[9],inactive
Cc1ccc(-n2[nH]c(C)c(N=Nc3cccc(-c4cccc(C(=O)O)c4)c3O)c2=O)cc1C,outcome,[8],inactive
same,Potency,[1],inactive
same,Potency,[9],12.6 µM (active)
CCCCC(=O)O[C@]1(C(=O)CO)[C@@H](C)C[C@H]2[C@@H]3CCC4=CC(=O)C=C[C@]4(C)[C@@]3(F)[C@@H](O)C[C@@]21C,Potency,[9],inactive
